Source: PubChem BioAssay
The list is not random: actives were taken first. Their share in the collection is about 1.6%.
UBC9 SUMO inh: inhibitors of human SUMOylation (UBC9); P63279; HTRF SUMOylation assay, SAE1/SAE2 + UBC9, in vitro; inhibition, % at 35 µM; hit rate 0.36% among 290,000; in the data active = inhibition above about 50%, passing the limit was not always enough
SIRT5 block: blocks human SIRT5 desuccinylation of peptide; Q9NXA8; Purified SirT5, succinyl-peptide AMC, trypsin-coupled fluorescence; inhibition, % at 15 µM; hit rate 1.1% among 330,000; AID 652115; in the data active = inhibition above about 15%
Target sequence (Q9NXA8 whole entry, looked up): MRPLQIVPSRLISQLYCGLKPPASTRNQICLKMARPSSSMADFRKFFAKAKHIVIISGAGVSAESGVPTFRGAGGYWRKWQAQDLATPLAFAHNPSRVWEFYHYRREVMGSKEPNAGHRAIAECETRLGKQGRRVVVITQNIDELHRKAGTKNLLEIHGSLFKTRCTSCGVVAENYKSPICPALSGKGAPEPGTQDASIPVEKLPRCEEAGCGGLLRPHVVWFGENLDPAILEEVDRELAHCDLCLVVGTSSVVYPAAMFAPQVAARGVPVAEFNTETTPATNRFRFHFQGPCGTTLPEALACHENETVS
NSD2 HMT inh: blocks human histone methyltransferase NSD2; AID 743445; inhibition, % at 12.5 µM; NSD2 peptide methylation, AlphaScreen, 120 min; hit rate 0.54% among 310,000; O96028; in the data active = inhibition above about 50%
Casp6 inh: blocks human caspase-6 cleavage activity | P55212 | purified caspase-6, Z-VEID-R110 cleavage fluorescence | inhibition, % at 12.5 µM | hit rate 0.53% among 350,000 | AID 686996;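 active = mean inhibition across replicates at least about 35%, with every replicate also reaching that limit, limit read from the data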
Target sequence (P55212 24-179 limits assumed): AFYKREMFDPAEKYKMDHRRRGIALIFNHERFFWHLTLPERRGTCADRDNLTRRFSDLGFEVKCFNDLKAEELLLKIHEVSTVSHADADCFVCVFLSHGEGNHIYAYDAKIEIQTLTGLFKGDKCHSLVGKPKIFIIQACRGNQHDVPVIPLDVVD
Target sequence (P55212 194-293 limits assumed): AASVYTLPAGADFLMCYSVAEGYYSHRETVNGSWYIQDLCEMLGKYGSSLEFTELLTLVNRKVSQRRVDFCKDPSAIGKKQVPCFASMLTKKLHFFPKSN
Of the large screens only hits and unclear results are named; the others gave an inactive call.

CCC(=O)N1C[C@@H](C)[C@@H](OC)CN(C)C(=O)c2cc(NC(=O)CC(F)(F)F)ccc2OC[C@@H]1C	SIRT5 block 21 (no result: UBC9 SUMO inh, NSD2 HMT inh)
O=C(O)CN1C(=O)C=CC1=O	Casp6 inh 36 (no result: UBC9 SUMO inh)
CCC(=O)NC(c1cccs1)c1cc([N+](=O)[O-])c2cccnc2c1O (configuration not stated)	SIRT5 block 24
CC(=O)N1c2c(cc(Br)cc2S(=O)(=O)NCc2ccc3c(c2)OCO3)CC1C (configuration not stated)	UBC9 SUMO inh 92 (no result: SIRT5 block, Casp6 inh)
CC(C)C(OC(=O)C1=Cc2ccccc2OC1)C(=O)NCC1CCCO1 (configuration not stated)	Casp6 inh 47 (no result: UBC9 SUMO inh, NSD2 HMT inh)
COc1ccc(S(=O)(=O)N(C)C[C@H]2Oc3cc(C#CC4CCCC4)ccc3S(=O)(=O)N([C@@H](C)CO)C[C@H]2C)cc1	none (no result: UBC9 SUMO inh, NSD2 HMT inh)
Cc1oc2c(c(C)cc3oc(=O)c(CC(=O)N[C@@H](C)C(=O)O)c(C)c32)c1C	UBC9 SUMO inh 51
CCCCC1=CC2=C(c3ccco3)C(=O)C(C)(OC(=O)c3ccc(OC)cc3)C(=O)C2=CN1CCCOC(C)C (configuration not stated)	SIRT5 block 34 (no result: NSD2 HMT inh)
C[C@H]1CN([C@@H](C)CO)S(=O)(=O)c2ccc(C#Cc3ccc(F)cc3)cc2O[C@H]1CN(C)C(=O)NC1CCCCC1	SIRT5 block 20 (no result: UBC9 SUMO inh, NSD2 HMT inh)
CN(C)CCCNC(=O)[C@@H]1[C@@H](CO)[C@@H]2Cn3c(ccc(-c4ccc(F)cc4)c3=O)[C@@H]2N1C	none (no result: UBC9 SUMO inh, NSD2 HMT inh, Casp6 inh)
CCCNC(=O)[C@H]1[C@H](CO)[C@H]2Cn3c(ccc(-c4ccccc4OC)c3=O)[C@H]2N1C(=O)CC	none (no result: UBC9 SUMO inh, NSD2 HMT inh)
O=C(N[C@H]1C=C[C@H](CC(=O)N2CCN(c3ccccc3)CC2)O[C@@H]1CO)c1ccncc1	none (no result: UBC9 SUMO inh, NSD2 HMT inh)
CCOc1ccc(N2CC(C(=O)NCC(=O)Nc3ccc(F)c(F)c3F)CC2=O)cc1 (configuration not stated)	Casp6 inh 44 (no result: UBC9 SUMO inh)
O=C(O)CCC(=O)N1N=C(c2ccco2)CC1c1ccco1 (configuration not stated)	Casp6 inh 41
CCOC(=O)CC1=NN(c2ccccc2)C(=O)/C1=C\c1ccc(N(C)C)cc1	SIRT5 block 113
COc1ccc([C@H]2CN(CCc3ccccc3)C(=O)[C@@H]2CC(=O)Nc2ccccc2)cc1	SIRT5 block 18 (no result: UBC9 SUMO inh, NSD2 HMT inh)
Cc1ccc(OCC(=O)NNC(=O)[C@@H]2CCCC[C@@H]2C(=O)O)c(Br)c1	none
CCOC1=C/C(=C/c2c(N)n3nc(CC(=O)N4CCCCC4)sc3nc2=O)C=CC1=O	SIRT5 block 32
O=C(N/N=C/c1cc(Cl)cc(Cl)c1O)c1ccncc1	UBC9 SUMO inh 58 (no result: NSD2 HMT inh)
COc1ccc(S(=O)(=O)N(C)C[C@@H]2OCCCC[C@H](C)Oc3ccc(NS(=O)(=O)c4ccccc4)cc3C(=O)N([C@@H](C)CO)C[C@@H]2C)cc1	none (no result: UBC9 SUMO inh, NSD2 HMT inh)
Cc1ccc(S(=O)(=O)Nc2ccc3c(c2)C(=O)N([C@H](C)CO)C[C@@H](C)[C@@H](CN(C)S(=O)(=O)c2ccc(F)cc2)O3)cc1	none (no result: UBC9 SUMO inh, NSD2 HMT inh)
COc1ccc(CN(C)C[C@@H]2Oc3ccc(NS(=O)(=O)c4ccc(C)cc4)cc3C(=O)N([C@@H](C)CO)C[C@H]2C)cc1	none (no result: UBC9 SUMO inh, NSD2 HMT inh)
COc1ccc(C(=O)Nc2cccc3cccnc23)cc1OC	SIRT5 block 20
CCN(CC)CCCOc1nc(C)nc2c1oc1ccccc12	NSD2 HMT inh 65 (no result: SIRT5 block, Casp6 inh)
O=C1c2ccccc2C(=O)C12OC2c1cccc2ccccc12 (configuration not stated)	UBC9 SUMO inh 96, NSD2 HMT inh 101
O=C(C[C@@H]1CC[C@@H](NC(=O)CCN2CCCCC2)[C@H](CO)O1)NCc1ccc(Cl)c(Cl)c1	none (no result: UBC9 SUMO inh, NSD2 HMT inh)
CCCCNc1nc(N)ncc1[N+](=O)[O-]	SIRT5 block 30
CCOc1cc(/C=C2/NC(=O)NC2=O)cc(Br)c1OCc1ccc(C(=O)O)cc1	Casp6 inh 43
C/C(=N\NC(=O)c1cc2ccccc2cc1O)c1ccccn1	none (no result: UBC9 SUMO inh, NSD2 HMT inh)
O=C(CSc1nc2ccccc2c(=O)[nH]1)Nc1ccc([N+](=O)[O-])cc1	none (no result: UBC9 SUMO inh)
COc1ccc2c3c(n(C)c2c1)[C@H](CO)N(C(=O)Nc1ccc(F)cc1)CC31CCN(C(=O)c2cccnc2)CC1	none (no result: UBC9 SUMO inh, NSD2 HMT inh)
C[C@H](NC(=O)[C@H](Cc1ccccc1)n1c(=O)[nH]c2ccccc2c1=O)C(=O)N1CCC(C(=O)O)CC1	SIRT5 block 15 (no result: NSD2 HMT inh)
CNC[C@H]1Oc2ccc(NC(=O)Nc3ccc4c(c3)OCO4)cc2CC(=O)N([C@H](C)CO)C[C@@H]1C	none (no result: UBC9 SUMO inh, NSD2 HMT inh)
C[C@@H](O)C#Cc1ccc([C@H]2[C@H](CO)N3CCCCN(CC4CC4)C[C@@H]23)cc1	SIRT5 block 21 (no result: UBC9 SUMO inh, NSD2 HMT inh)
C[C@@H]1CN([C@H](C)CO)C(=O)Cc2cc(NC(=O)Cc3cn(C)c4ccccc34)ccc2O[C@@H]1CN(C)C	SIRT5 block 26 (no result: UBC9 SUMO inh, NSD2 HMT inh)
CCCCCCn1cc(CN2CC(N3CCSCC3)CS2(=O)=O)nn1 (configuration not stated)	SIRT5 block 17 (no result: UBC9 SUMO inh, NSD2 HMT inh)
O=C(NNc1ccccc1[N+](=O)[O-])Nc1ccccc1	none
Cc1c(CC(=O)N2CCN(C(=O)C3COc4ccccc4O3)CC2)c(=O)oc2cc(O)ccc12 (configuration not stated)	none
O=C(O)CCN1CC2([N+](=O)[O-])C=CC(=O)C([N+](=O)[O-])(C1)C2CC(=O)c1ccccc1 (configuration not stated)	Casp6 inh 43 (no result: SIRT5 block)
O=C(NCC[C@@H]1CC[C@H](NS(=O)(=O)c2ccccc2)[C@H](CO)O1)c1ccc2c(c1)OCO2	none (no result: UBC9 SUMO inh, NSD2 HMT inh)
Cc1ccccc1S(=O)(=O)N(C)C[C@H]1OCc2ccccc2-c2c(n(C)c3ccccc23)C(=O)N([C@H](C)CO)C[C@@H]1C	none (no result: UBC9 SUMO inh, NSD2 HMT inh)
CN1c2ccc(C3=CCCCC3)cc2[C@H]2[C@H](CCN2C(=O)C2CC2)[C@@H]1CO	SIRT5 block 20 (no result: UBC9 SUMO inh, NSD2 HMT inh)
O=C(Nc1ccccc1)c1ccc(Cn2cc(C(F)(F)F)ccc2=O)cc1	none (no result: SIRT5 block, Casp6 inh)
CCOc1ccc(N(Cc2ccc(OC)cc2)C(=O)c2ccco2)cc1	none
O=C(C1CCOCC1)N1C[C@@H]2[C@H](c3ccccc31)[C@H](CO)N2Cc1ccccc1F	SIRT5 block 15 (no result: UBC9 SUMO inh, NSD2 HMT inh)
COC1=C/C(=C/c2c(N)n3nc(CC(=O)N4CCCCC4)sc3nc2=O)C=CC1=O	none (no result: SIRT5 block, NSD2 HMT inh, Casp6 inh)
O=C(C[C@H]1C[C@H](C(=O)N2CCOCC2)[C@@]2(CCC3CCCC3)c3[nH]c4cc(-c5ccco5)ccc4c3CCN2C1=O)NCc1ccco1	SIRT5 block 28 (no result: UBC9 SUMO inh, NSD2 HMT inh)
CC1CN(Cc2c(O)ccc3c2oc(=O)c2ccccc23)CC(C)O1 (configuration not stated)	NSD2 HMT inh 98
COC(CN1CCc2c(C)nc3c(C#N)cnn3c21)OC	SIRT5 block 17
O=C(OC1CCOC1=O)c1ccc(N2CCCC2)c([N+](=O)[O-])c1 (configuration not stated)	none
COc1ccc(S(=O)(=O)Nc2ccc3c(c2)CC(=O)N([C@@H](C)CO)C[C@H](C)[C@@H](CN(C)C(=O)Nc2cccc4ccccc24)O3)cc1	none (no result: UBC9 SUMO inh, NSD2 HMT inh)
C[C@H]1CN([C@@H](C)CO)S(=O)(=O)c2ccc(C#CC3CC3)cc2O[C@H]1CN(C)C(=O)c1ccncc1	none (no result: UBC9 SUMO inh, NSD2 HMT inh)
